From PubChem BioAssay
This is a sample that favours compounds with a hit; in the whole collection about 18% have one here.
TDP1 inh: qHTS Assay for Inhibitors of Tyrosyl-DNA Phosphodiesterase (TDP1) | Tyrosyl-DNA phosphodiesterase 1 (Homo sapiens), Q9NUW8 | AID 485290, 2010 | recombinant TDP1, AlphaScreen DNA substrate cleavage | 0.28% of 350,000 active | Potency, µM (doses to about 130 µM), hits mostly inhibitors; further: nearly all actives have a fitted effect of over 40% in size
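Recombinant E. coli-expressed Tdp1 (1 nM) preincubated with compound 15 min at RT, then 5'-biotin/3'-phosphotyrosine-FITC DNA substrate (15 nM) added for 5 min. AlphaScreen beads (10 ug/ml) added, 10 min RT; tyrosine-FITC cleavage read as signal loss.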
DT40 TDP1 CPT: qHTS for Inhibitors of human tyrosyl-DNA phosphodiesterase 1 (TDP1): qHTS in cells in presence of CPT | chicken DT40 Tdp1-/-;hTDP1 cells + 20 nM CPT, ATP luminescence, 48 h | Potency, µM (titrated, usually from 46.2 µM), usual class: inhibitors | 12% of 420,000 active; further: nearly all actives have a fitted effect of over 55% in size
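Chicken DT40 Tdp1-/- cells complemented with human TDP1, 400 cells/well, exposed to compounds plus 20 nM camptothecin for at least 48 h at 37 C; viability read as ATP content by CellTiter-Glo luminescence.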
GCN5L2 inh: qHTS Assay for Inhibitors of GCN5L2. Potency, µM (highest dose often 58.9 µM), usual class: inhibitors. AID 504327, 2011. GCN5L2 HAT assay, ThioGlo1 CoA-SH fluorescence. 0.21% of 390,000 active. Histone acetyltransferase KAT2A (Homo sapiens), Q92830
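Fluorescence readout, Ex340nm/Em540nm: ThioGlo1 (50uM final) reacts with free CoA thiol released as 20nM GCN5L2 acetylates H3(1-25) peptide (75uM) using acetyl-CoA (70uM). Compound and enzyme sat 15 min beforehand; 20 min room-temperature reaction.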
PLK1 PBD inh: qHTS for Inhibitors of PLK1-PDB (polo-like kinase 1 - polo-box domain): Primary Screen; Serine/threonine-protein kinase PLK1 (Homo sapiens), P53350; Plk1 PBD binding of FITC phosphopeptide, fluorescence polarization; Potency, µM, most hits filed as inhibitors; 2.8% of 360,000 active; AID 720504, 2013; further: series mostly up to about 57 µM; nearly all actives have a fitted effect of over 65% in size
TDP1 cell noCPT: qHTS for Inhibitors of human tyrosyl-DNA phosphodiesterase 1 (TDP1): qHTS in cells in absence of CPT; DT40 Tdp1-/- hTDP1 cells, no CPT, ATP luminescence, 48 h; Potency, µM (titrated, usually from 46.2 µM), actives largely listed as inhibitors; 15% of 420,000 active; AID 686978, 2013; further: nearly all actives have a fitted effect of over 55% in size
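Chicken DT40 Tdp1-/- cells stably complemented with human TDP1 were seeded at 400 cells/well with DMSO in place of 20 nM camptothecin. After compound pinning, cells grew at least 48 hr at 37 °C; viability read by CellTiter-Glo luminescence.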
VDR inhibitor: Inhibitors of the vitamin D receptor (VDR): qHTS; VDR-SRC2-3 peptide fluorescence polarization, 2 h; Potency, µM, usual class: inhibitors; 0.93% of 400,000 active
Target sequence (P11473 whole entry, looked up): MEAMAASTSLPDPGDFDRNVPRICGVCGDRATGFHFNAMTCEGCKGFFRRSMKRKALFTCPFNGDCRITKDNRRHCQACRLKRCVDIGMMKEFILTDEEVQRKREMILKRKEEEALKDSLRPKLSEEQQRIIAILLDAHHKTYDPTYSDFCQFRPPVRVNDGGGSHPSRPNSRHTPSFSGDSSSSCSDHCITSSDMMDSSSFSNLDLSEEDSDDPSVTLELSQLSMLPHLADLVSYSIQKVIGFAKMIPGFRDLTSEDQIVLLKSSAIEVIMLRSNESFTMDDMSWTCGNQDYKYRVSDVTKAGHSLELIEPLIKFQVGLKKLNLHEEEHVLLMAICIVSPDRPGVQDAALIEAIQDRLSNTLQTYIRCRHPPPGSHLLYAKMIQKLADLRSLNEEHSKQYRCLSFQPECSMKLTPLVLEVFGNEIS
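Two reagent solutions held at 4 deg C in the dark were dispensed, compounds pinned at 23 nl, and the mixture incubated 2 h at room temperature. Read-out: fluorescence polarization of VDR–SRC2-3 peptide binding.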
Hits are given with their value; – = inactive; ? = inconclusive; · = not tested or not shown; [ ] = another dose, or the depositor's remark. The call rests on the fitted dose curve; in most records, active means well fitted curve in the direction sought with a large enough effect; inconclusive means small, poorly fitted or top-dose-only effect, or another doubt; inactive means no such curve, though single readings can be large; an effect the other way counts as inactive or inconclusive.

SMILES	TDP1 inh	DT40 TDP1 CPT	GCN5L2 inh	PLK1 PBD inh	TDP1 cell noCPT	VDR inhibitor
O=C(Nc1nc2ccc(C(=O)N3CCCCC3)cc2s1)C1CCCCC1	–	2.6µM	–	–	4.1µM	–
CC(=NN=C(C)c1ccc(O)cc1)c1ccc(O)cc1	·	?	·	–	16µM	–
COc1ccc(O)c(/C=N\NC(=O)CCn2nnc3ccccc32)c1	–	?	–	–	23.1µM	–
CCC(C)[C@H]1O[C@]2(C=C[C@@H]1C)C[C@@H]1C[C@@H](C/C=C(\C)[C@@H](O[C@H]3C[C@H](OC)[C@@H](O[C@H]4C[C@H](OC)[C@H](NC(C)=O)[C@H](C)O4)[C@H](C)O3)[C@@H](C)/C=C/C=C3\CO[C@@H]4[C@H](O)C(C)=C[C@@H](C(=O)O1)[C@]34O)O2 (stereo not given in full)	·	4.2µM	·	·	2.7µM	·
COc1ccc(C(=O)N2CC(=O)Nc3ccccc32)cc1S(=O)(=O)N1CCCC1	–	–	–	–	?	–
Cc1onc(NC(=O)c2ccc(Cl)cc2Cl)c1Br	–	?	–	–	10µM	–
CC(=O)C1CCC2C3CCC4=CC(=O)CCC4(C)C3(F)C(O)CC12C (stereo not given)	·	23µM	·	–	23µM	–
CC(=O)c1ccccc1NC(=O)COC(=O)c1c(C)nn(-c2ccccc2)c1C	–	?	–	–	14.6µM	–
Cc1ccc(Cl)cc1N1CCN(C(=O)CSc2nnc3n2C(C)(C)Cc2ccccc2-3)CC1	–	9.2µM	–	–	7.3µM	–
O=C(CSc1cccc2cccnc12)N/N=C/c1ccc(F)cc1	–	–	–	–	–	–
COc1cc(C)ccc1OCCSc1nc2ccc(NC(=O)c3cccs3)cc2s1	–	?	–	·	16µM	–
COc1cc(OC)c2c(-c3ccccc3)cc(=O)oc2c1C(CCN1CCCCC1)c1ccc2c(c1)OCO2 (stereo not given)	–	9.2µM	–	–	7.31µM	–
CCOC(=O)c1ccc(NC(=O)c2nc[nH]c2C(=O)NCCCNC(=O)c2[nH]cnc2C(=O)Nc2ccc(C(=O)OCC)cc2)cc1	–	–	–	–	–	–
COc1ccc(-n2nc(C(=O)O)c3csc(N)c3c2=O)cc1	–	·	·	·	·	·
CCc1ccccc1NC(=O)C1CCCN(c2ncnc3onc(-c4ccc(F)cc4)c23)C1 (stereo not given)	–	?	–	–	?	–
CCOC(=O)CC(NS(=O)(=O)c1ccc(NC(C)=O)cc1)c1ccc(OCC)cc1 (stereo not given)	–	–	–	–	–	–
COC(=O)c1scc(-c2ccc(C)cc2)c1S(=O)(=O)Nc1cc(C)ccc1OC	–	?	–	·	23µM	–
COCCc1ncc(CN2CCCC(C(=O)Nc3cccc(-c4cccc(C)c4)c3)C2)cn1 (stereo not given)	–	?	–	?	23µM	–
Oc1c(Br)cc(/C=N/Nc2nncc3ccccc23)cc1Br	·	?	–	–	23.1µM	–
O=C(c1ccc2c(c1)N(Cc1ccccc1F)C(=O)c1ccccc1S2(=O)=O)N1CCN(c2ccccc2F)CC1	–	?	–	·	?	–
COc1ccc(OC)c(C(=O)CSc2ncc3c(n2)-c2ccccc2N(Cc2ccccc2C)S3(=O)=O)c1	–	18µM	–	·	?	–
COc1ccc(C2/C(=C(/O)c3ccc4c(c3)CC(C)O4)C(=O)C(=O)N2CCCn2ccnc2)cc1OC (stereo not given)	·	–	·	–	–	–
CC1(C)CCC[C@@](C)([C@H]2CC[C@]3(C)[C@@H]2[C@H](O)C[C@@H]2[C@@]4(C)CC[C@H](O)C(C)(C)[C@@H]4CC[C@]23C)O1	–	·	–	·	·	–
Cc1cc2c(cc1C)N[C@]1(C[C@H]3CCCC(=O)N4CC[C@@H](C1)[C@@H]34)C(=NC1CCCCC1)N2	·	–	·	·	–	·
Fc1ccc2nc(Nc3nc4c(F)cccc4s3)sc2c1	–	?	–	–	?	–
SMILES	TDP1 inh	DT40 TDP1 CPT	GCN5L2 inh	PLK1 PBD inh	TDP1 cell noCPT	VDR inhibitor
Oc1c(Cl)cc(Cl)cc1/C=C/c1ccc2cccc(O)c2n1	–	?	–	–	?	–
COc1ccc(-n2c(=O)cnc3cnc(N4CCOCC4)nc32)cc1	·	?	–	·	–	–
COc1cccc(CSc2nnc(-c3ccco3)n2C)c1	–	–	–	–	–	–
Cc1ccc(Cn2ccc(NC(=O)c3cc(-c4ccc(Cl)c(Cl)c4)on3)n2)cc1	–	?	–	·	?	–
O=[N+]([O-])c1cc(CN2CCCCCC2)ccc1O	·	–	–	–	–	–
CCC(C(=O)NCCc1ccccc1OC)n1nc(C)c2c(C)n(-c3ccccc3)nc2c1=O (stereo not given)	–	?	–	–	?	–
O=C(NCc1ccco1)c1cnn2c1NC(c1ccccc1)CC2C(F)(F)F (stereo not given)	–	18µM	–	–	–	–
O=C(NCc1cc(C(F)(F)F)ccc1Cl)c1cccc2c1C(=O)c1ccc(N3CCC(Cc4ccccc4)CC3)cc1S2(=O)=O	–	?	–	24µM	?	–
COc1ccc(C(=O)CSc2nnc(-c3cccnc3)n2Cc2ccco2)cc1	–	–	–	–	?	–
COc1cccc2c1C(=O)/C(=C\c1ccc(N(C)C)cc1)C2	·	?	·	·	11µM	·
C=CCN1C(=O)C(O)(CC(=O)c2ccco2)c2cc(Br)ccc21 (stereo not given)	–	2.3µM	–	–	5.2µM	–
COc1ccc(N2CCN(C(=O)CSc3nnc4n3C(C)(C)Cc3ccccc3-4)CC2)cc1	–	?	–	–	21µM	–
Cc1ccccc1-c1cc2nc(OCC3CCCO3)n(C)c(=O)c2s1 (stereo not given)	·	?	·	–	?	·
CN1CCN(C(=O)c2ccc3c(c2)N(Cc2ccc(F)cc2)C(=O)c2ccccc2S3=O)CC1 (stereo not given)	–	–	–	–	–	–
COc1ccc(-n2c(=O)c3c4c(sc3n(CC(=O)Nc3cc(C)[nH]n3)c2=O)CCCC4)c(OC)c1	–	–	–	–	–	–
CC(C)(C)OC(=O)C[C@@H]1C/C=C\C[C@H](CC(=O)N[C@@H](CO)Cc2ccccc2)C(=O)N[C@H](C(C)(C)C)COC1=O	–	21µM	–	–	18µM	–
Cc1[nH]c(=O)c(C(=O)/C=C/c2ccccc2F)c2c1CCCC2	–	4.6µM	–	–	3.3µM	?
CCOC(=O)c1cnc2ccc(C)cc2c1NCCc1ccc(OC)c(OC)c1	·	14.6µM	–	·	14.6µM	–
Cn1cc(CN2CCCC(C(=O)Nc3cccc(-c4cc5ccccc5[nH]4)c3)C2)cn1 (stereo not given)	–	?	–	–	?	–
CC(=O)c1cccc(-c2ccnc3c2CC(C(=O)Nc2cccc(N(C)C)c2)O3)c1 (stereo not given)	·	?	·	–	?	·
CCCC[n+]1ccn(-c2nc3ccccc3nc2[N-]S(=O)(=O)c2cccs2)c1	–	?	–	–	?	–
COC(=O)c1c(NC(=O)COc2ccc(OC)cc2)sc2c1CCC(C)C2 (stereo not given)	–[12.3 µM]	?	–	·	7.3µM	–
CC1C=CC(C)C(C(=O)c2ccccc2)C1C(=O)c1ccccc1 (stereo not given)	·	13µM	·	–	23µM	·
CCOC(=O)c1c(C)[nH]c(C(=O)CSc2nnc(C3CC3)n2N)c1C	–	?	–	24µM	?	?
C[C@@H]1CN([C@H](C)CO)C(=O)c2cc(NS(=O)(=O)c3cn(C)cn3)ccc2O[C@H]1CN(C)C(=O)Nc1ccccc1	–	–	–	–	–	–
O=C(COC(=O)c1n[nH]c(=O)c2ccccc12)NCc1ccccc1	–	12µM	–	–	9.2µM	–
